Targets with a hit are over-represented here; the source holds about 7,900 in all. About 0.6% of all pairs of compound and target were hits.
Experiments:
Assay in all cases: log2 fold change, soluble protein after heating vs DMSO (PISA); higher = thermal stabilisation; K562 cells, 10 uM, 30 min; active = over 0.2 and 3.5 SD of the protein, either way, in both replicates (recomputed)
[1] = compound: C1=CC=C(C=C1)[C@H](COC2=CC3=C(C=C2)NC(=O)N3)NC(=O)C4=CC=CN(C4=O)CC5=CC(=C(C=C5)F)F
Method in brief: (§1)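 Soluble protein was quantified by TMTpro 16plex LC-MS/MS after channel sums were equalised. It was obtained as the supernatant after 21,000xg for 90 min from pooled aliquots of K562 cells (2×10^6 cells/mL, 10 μM compound, 30 min) heated for 3 min across 48°C-58°C and extracted in PBS with 0.5% NP-40 at 4°C. Thermal stability values are relative to control samples and come from duplicates. They are given as log2 fold changes.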

[2] = compound: CC1=C(SC2=C1C(=N[C@H](C3=NN=C(N32)C)CC(=O)N)C4=CC=C(C=C4)Cl)C
Method in brief: as §1

[3] = compound: CC1=C2C(=CC=C1)N=C(N(C2=O)C3=CC=CC=C3C)CN4C=NC5=C(N=CN=C54)N
Method in brief: as §1

[4] = compound: Cc1sc2c(c1C)C(c1ccc(Cl)cc1)=N[C@@H](CC(=O)OC(C)(C)C)c1nnc(C)n1-2
Method in brief: as §1

[5] = compound: c1ccc([C@@H]2C[C@H]2NC2CCNCC2)cc1
Method in brief: as §1

Measured: log2 fold change

CTSL (UniProt P07711)
inactive: [1] -0.017 | [2] -0.07 | [3] 0.015 | [4] 0.031 | [5] 0.104

DIP2A (UniProt Q14689)
inactive: [1] -0.03 | [2] 0.042 | [3] -0.149 | [4] 0.019 | [5] -0.078

DOHH (UniProt Q9BU89)
inactive: [1] 0.218 | [2] 0.072 | [3] -0.062 | [4] 0.031 | [5] -0.088

CTSV (UniProt O60911)
inactive: [1] -0.02 | [2] -0.087 | [3] 0.021 | [4] -0.065 | [5] 0.005

DCUN1D1 (UniProt Q96GG9)
inactive: [1] -0.011 | [2] 0.064 | [3] 0.073 | [4] -0.033 | [5] 0.003

ESYT1 isoform 2 (UniProt Q9BSJ8)
Sequence of UniProt Q9BSJ8 (Q9BSJ8 whole entry, looked up): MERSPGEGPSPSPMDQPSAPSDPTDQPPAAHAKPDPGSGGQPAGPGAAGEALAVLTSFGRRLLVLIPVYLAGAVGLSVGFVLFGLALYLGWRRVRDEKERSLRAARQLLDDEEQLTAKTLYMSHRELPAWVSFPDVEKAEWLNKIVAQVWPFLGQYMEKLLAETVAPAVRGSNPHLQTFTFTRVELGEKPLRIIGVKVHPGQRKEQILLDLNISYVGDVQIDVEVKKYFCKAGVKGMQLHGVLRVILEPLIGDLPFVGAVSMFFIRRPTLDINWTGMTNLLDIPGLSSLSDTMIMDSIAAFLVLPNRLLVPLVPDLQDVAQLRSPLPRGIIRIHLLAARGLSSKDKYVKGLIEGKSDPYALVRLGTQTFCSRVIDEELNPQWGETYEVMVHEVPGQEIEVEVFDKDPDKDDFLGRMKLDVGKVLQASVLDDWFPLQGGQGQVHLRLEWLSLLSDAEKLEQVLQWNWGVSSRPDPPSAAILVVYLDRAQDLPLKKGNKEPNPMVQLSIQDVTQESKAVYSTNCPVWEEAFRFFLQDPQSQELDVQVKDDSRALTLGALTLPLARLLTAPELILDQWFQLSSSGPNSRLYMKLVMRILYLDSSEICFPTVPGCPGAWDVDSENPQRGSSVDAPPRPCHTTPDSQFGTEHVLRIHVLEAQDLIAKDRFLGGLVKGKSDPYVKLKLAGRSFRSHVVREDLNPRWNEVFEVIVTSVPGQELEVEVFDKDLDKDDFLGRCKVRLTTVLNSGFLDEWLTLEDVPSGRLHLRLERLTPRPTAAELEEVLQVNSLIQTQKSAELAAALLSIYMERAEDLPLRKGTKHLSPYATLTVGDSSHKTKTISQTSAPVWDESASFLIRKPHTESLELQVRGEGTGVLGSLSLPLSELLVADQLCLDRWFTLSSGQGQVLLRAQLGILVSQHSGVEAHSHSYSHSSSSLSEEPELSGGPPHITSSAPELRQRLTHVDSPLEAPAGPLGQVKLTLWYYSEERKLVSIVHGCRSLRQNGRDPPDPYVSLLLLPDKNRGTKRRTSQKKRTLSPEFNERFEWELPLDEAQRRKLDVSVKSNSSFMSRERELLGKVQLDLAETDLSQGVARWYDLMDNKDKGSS
inactive: [1] -0.063 | [2] -0.046 | [3] 0.018 | [4] 0.008 | [5] -0.046

DSN1 (UniProt Q9H410)
Sequence of UniProt Q9H410 (Q9H410 whole entry, looked up): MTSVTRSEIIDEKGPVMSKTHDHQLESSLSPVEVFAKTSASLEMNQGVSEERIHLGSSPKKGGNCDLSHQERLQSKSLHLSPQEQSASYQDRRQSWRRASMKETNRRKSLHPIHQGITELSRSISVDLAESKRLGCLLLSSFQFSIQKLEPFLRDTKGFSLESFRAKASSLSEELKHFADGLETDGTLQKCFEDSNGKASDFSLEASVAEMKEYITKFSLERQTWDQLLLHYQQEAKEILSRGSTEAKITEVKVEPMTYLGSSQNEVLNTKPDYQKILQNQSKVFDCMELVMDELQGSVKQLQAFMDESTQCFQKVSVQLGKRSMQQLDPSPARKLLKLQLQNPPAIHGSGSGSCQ
inactive: [1] 0.02 | [2] 0.016 | [3] 0.059 | [4] 0.045 | [5] -0.054

DBT (UniProt P11182)
inactive: [1] -0.003 | [2] -0.004 | [3] 0.012 | [4] 0.062 | [5] 0.007

DTNBP1 (UniProt Q96EV8)
inactive: [1] -0.033 | [2] 0.031 | [3] 0.02 | [4] 0.001 | [5] 0.013

EXOC5 (UniProt O00471)
Sequence of UniProt O00471 (O00471 whole entry, looked up): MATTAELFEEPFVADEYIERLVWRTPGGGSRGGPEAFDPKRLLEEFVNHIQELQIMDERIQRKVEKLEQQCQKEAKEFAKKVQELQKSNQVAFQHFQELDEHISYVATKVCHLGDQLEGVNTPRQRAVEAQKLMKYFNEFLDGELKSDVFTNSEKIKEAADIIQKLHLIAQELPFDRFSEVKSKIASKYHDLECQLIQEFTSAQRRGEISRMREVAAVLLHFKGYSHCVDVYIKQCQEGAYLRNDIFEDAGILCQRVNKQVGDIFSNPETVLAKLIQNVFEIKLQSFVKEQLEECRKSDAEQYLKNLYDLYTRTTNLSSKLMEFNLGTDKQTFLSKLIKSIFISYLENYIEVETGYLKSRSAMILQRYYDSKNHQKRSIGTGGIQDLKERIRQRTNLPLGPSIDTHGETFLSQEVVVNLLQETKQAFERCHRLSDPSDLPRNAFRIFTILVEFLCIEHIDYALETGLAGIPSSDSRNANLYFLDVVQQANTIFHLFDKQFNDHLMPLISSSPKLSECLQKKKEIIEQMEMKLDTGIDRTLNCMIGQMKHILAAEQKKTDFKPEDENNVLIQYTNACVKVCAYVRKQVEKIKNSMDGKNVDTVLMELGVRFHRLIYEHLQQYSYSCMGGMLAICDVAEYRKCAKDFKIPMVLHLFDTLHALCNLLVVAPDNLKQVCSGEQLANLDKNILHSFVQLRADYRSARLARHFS
inactive: [1] -0.069 | [2] -0.006 | [3] 0.07 | [4] 0.066 | [5] -0.018

CTNNB1 (UniProt P35222)
inactive: [1] -0.039 | [2] 0.101 | [3] 0.312 | [4] -0.062 | [5] -0.149

FADS3 (UniProt Q9Y5Q0)
Sequence of UniProt Q9Y5Q0 (Q9Y5Q0 whole entry, looked up): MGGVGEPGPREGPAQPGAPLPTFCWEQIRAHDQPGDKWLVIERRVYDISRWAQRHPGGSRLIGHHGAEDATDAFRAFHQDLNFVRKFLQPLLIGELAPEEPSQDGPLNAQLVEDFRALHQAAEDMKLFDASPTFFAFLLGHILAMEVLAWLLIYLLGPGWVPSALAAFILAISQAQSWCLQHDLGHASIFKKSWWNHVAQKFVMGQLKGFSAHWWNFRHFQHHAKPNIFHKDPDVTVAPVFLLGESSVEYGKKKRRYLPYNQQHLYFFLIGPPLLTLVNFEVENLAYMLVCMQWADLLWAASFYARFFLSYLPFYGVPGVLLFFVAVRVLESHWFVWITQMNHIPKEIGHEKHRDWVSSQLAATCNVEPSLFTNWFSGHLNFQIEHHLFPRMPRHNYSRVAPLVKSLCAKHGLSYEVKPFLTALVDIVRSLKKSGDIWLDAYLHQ
inactive: [1] 0.027 | [2] 0.023 | [3] 0.026 | [4] 0.025 | [5] -0.007

EDEM2 (UniProt Q9BV94)
inactive: [1] 0.194 | [2] 0.042 | [3] 0.013 | [4] -0.046 | [5] 0.012

EFL1 (UniProt Q7Z2Z2)
Sequence of UniProt Q7Z2Z2 (Q7Z2Z2 whole entry, looked up): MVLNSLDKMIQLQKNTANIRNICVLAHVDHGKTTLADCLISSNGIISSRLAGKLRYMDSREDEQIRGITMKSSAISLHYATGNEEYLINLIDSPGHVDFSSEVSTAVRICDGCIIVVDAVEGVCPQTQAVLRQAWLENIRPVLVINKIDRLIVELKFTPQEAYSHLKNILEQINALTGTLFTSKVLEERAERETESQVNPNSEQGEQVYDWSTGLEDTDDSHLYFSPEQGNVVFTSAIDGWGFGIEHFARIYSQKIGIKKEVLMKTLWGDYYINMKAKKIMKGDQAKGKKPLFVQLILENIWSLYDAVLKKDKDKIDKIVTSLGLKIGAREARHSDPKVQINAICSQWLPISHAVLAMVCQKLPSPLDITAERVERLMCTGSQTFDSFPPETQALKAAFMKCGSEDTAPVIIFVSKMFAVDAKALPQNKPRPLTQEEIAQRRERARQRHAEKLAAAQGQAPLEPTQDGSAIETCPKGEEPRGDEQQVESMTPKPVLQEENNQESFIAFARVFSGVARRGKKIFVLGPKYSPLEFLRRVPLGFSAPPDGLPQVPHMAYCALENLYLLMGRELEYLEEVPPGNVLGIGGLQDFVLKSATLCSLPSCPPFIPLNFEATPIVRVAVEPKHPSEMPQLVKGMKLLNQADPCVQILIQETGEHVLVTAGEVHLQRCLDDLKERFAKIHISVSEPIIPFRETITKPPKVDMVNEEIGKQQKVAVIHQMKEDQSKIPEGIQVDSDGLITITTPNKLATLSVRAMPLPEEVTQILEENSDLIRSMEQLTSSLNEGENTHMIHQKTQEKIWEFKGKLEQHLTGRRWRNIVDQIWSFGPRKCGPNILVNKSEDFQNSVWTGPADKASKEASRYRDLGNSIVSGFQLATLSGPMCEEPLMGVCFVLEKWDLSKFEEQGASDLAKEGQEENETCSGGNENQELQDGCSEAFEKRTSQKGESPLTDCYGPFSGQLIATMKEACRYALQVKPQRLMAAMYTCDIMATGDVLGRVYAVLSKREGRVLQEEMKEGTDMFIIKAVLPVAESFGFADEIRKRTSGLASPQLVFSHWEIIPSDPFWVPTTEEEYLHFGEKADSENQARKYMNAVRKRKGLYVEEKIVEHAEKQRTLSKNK
inactive: [1] -0.042 | [2] 0.051 | [3] 0.083 | [4] 0.008 | [5] -0.017

DHPS (UniProt M0R1T2)
inactive: [1] -0.155

DCAF16 (UniProt Q9NXF7)
inactive: [1] 0.06 | [2] 0.056 | [3] 0.079 | [4] 0.032 | [5] -0.032

CTSH (UniProt P09668)
inactive: [1] 0 | [2] -0.046 | [3] -0.038 | [4] -0.035 | [5] 0.055

EIF4E isoform 2 (UniProt P06730)
inactive: [1] 0.029 | [2] -0.026 | [3] -0.002 | [4] -0.144 | [5] 0.009

DNAJB1 (UniProt P25685)
Sequence of UniProt P25685 (P25685 whole entry, looked up): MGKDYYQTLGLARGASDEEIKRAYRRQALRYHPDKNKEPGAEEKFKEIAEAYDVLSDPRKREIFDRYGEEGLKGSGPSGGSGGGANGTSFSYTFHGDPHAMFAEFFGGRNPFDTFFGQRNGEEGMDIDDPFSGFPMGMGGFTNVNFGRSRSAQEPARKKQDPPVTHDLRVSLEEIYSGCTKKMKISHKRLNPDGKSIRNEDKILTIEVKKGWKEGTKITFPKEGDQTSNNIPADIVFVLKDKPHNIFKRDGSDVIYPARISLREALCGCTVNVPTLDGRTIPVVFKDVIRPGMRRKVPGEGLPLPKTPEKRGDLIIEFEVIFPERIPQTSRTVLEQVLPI
inactive: [1] -0.019 | [2] 0.015 | [3] 0.066 | [4] -0.003 | [5] -0.026

FAF2 (UniProt Q96CS3)
inactive: [1] 0.002 | [2] 0.025 | [3] 0.067 | [4] -0.012 | [5] -0.017

CTSA (UniProt P10619)
inactive: [1] 0.004 | [2] -0.063 | [3] -0.034 | [4] -0.018 | [5] 0.03

DPP8 (UniProt Q6V1X1)
inactive: [1] -0.112 | [2] 0.029 | [3] 0.145 | [4] -0.033 | [5] 0.005

EXOC4 (UniProt Q96A65)
inactive: [1] -0.05 | [2] 0.052 | [3] 0.015 | [4] 0.081 | [5] -0.049

EIF4E2 (UniProt O60573)
inactive: [1] -0.043 | [2] -0.01 | [3] -0.007 | [4] -0.06 | [5] 0.055

DAXX (UniProt Q9UER7)
inactive: [1] 0.166 | [2] 0.178 | [3] 0.197 | [4] 0.017 | [5] -0.101

DNAAF2 (UniProt Q9NVR5)
inactive: [1] 0.039 | [2] 0.02 | [3] -0.013 | [4] -0.003 | [5] 0.002

EIF2AK1 (UniProt Q9BQI3)
inactive: [1] 0.025 | [2] -0.036 | [3] -0.051 | [4] 0.025 | [5] 0.018

DNAJC19 (UniProt Q96DA6)
inactive: [1] 0.025 | [2] 0.021 | [3] 0.05 | [4] 0 | [5] -0.041

DYRK1A isoform 2 (UniProt Q13627)
inactive: [1] -0.062 | [2] 0.059 | [3] 0.085 | [4] 0.026 | [5] 0.011

DNAJC1 (UniProt Q96KC8)
inactive: [1] -0.024 | [2] 0.054 | [3] 0.08 | [4] -0.015 | [5] 0.052

EPHX2 (UniProt E5RI53)
inactive: [1] -0.024

EIF2S3 (UniProt P41091)
inactive: [1] 0.008 | [2] -0.023 | [3] -0.017 | [4] 0.054 | [5] -0.002

DMXL1 (UniProt Q9Y485)
inactive: [1] -0.017 | [2] 0.003 | [3] 0.071 | [4] -0.016 | [5] -0.05

EEF1AKNMT (UniProt Q8N6R0)
inactive: [1] -0.146 | [2] 0.049 | [3] 0.121 | [4] 0.028 | [5] -0.063

F5 (UniProt P12259)
inactive: [1] -0.025 | [2] -0.091 | [3] 0.003 | [4] 0.077 | [5] 0.014

DOCK8 (UniProt Q8NF50)
inactive: [1] 0.096 | [2] -0.223 | [3] -0.01 | [4] 0.152 | [5] -0.087

DDB1 isoform 2 (UniProt Q16531)
inactive: [1] 0.028

FAM177A1 isoform 2 (UniProt Q8N128)
inactive: [1] -0.073 | [2] 0.047 | [3] 0.17 | [4] -0.002 | [5] 0.028

ESS2 (UniProt Q96DF8)
inactive: [1] 0.04 | [2] -0.06 | [3] -0.096 | [4] 0.018 | [5] 0.075

DHRS3 (UniProt O75911)
Sequence of UniProt O75911 (O75911 whole entry, looked up): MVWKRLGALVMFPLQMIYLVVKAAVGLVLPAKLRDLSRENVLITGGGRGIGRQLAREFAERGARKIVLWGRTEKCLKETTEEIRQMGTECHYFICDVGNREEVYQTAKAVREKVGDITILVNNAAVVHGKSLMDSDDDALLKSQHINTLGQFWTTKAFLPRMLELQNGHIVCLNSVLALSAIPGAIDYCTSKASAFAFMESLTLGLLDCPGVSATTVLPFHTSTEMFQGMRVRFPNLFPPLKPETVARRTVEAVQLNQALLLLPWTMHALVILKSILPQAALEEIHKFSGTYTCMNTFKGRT
inactive: [1] 0.007 | [2] 0.068 | [3] 0.057 | [4] 0.017 | [5] -0.024

ERCC6 (UniProt Q03468)
inactive: [1] 0.013 | [2] -0.025 | [3] -0.018 | [4] -0.008 | [5] 0.151

FAM118B (UniProt Q9BPY3)
inactive: [1] -0.276 | [2] -0.01 | [3] 0.208 | [4] -0.019 | [5] -0.009

ECH1 (UniProt Q13011)
inactive: [1] -0.072 | [2] 0.161 | [3] 0.086 | [4] -0.114 | [5] -0.046

FAM3A (UniProt P98173)
inactive: [1] -0.01 | [2] -0.001 | [3] 0.038 | [4] -0.051 | [5] -0.014

CYBA (UniProt P13498)
inactive: [1] 0.007 | [2] 0.034 | [3] -0.013 | [4] 0.027 | [5] 0.031

EIF4A1 (UniProt P60842)
inactive: [1] -0.043 | [2] 0.096 | [3] 0.05 | [4] -0.005 | [5] -0.042

DDB1 (UniProt Q16531)
inactive: [1] 0.023 | [2] -0.003 | [3] 0.01 | [4] 0 | [5] 0.016

DBNL isoform 3 (UniProt Q9UJU6)
inactive: [1] -0.096 | [2] 0.002 | [3] 0.045 | [4] 0.029 | [5] 0.01

EGR1 (UniProt P18146)
inactive: [1] 0.034 | [2] 0.241 | [3] -0.097 | [4] 0.705 | [5] 0.07

DOLPP1 (UniProt Q86YN1)
Sequence of UniProt Q86YN1 (Q86YN1 whole entry, looked up): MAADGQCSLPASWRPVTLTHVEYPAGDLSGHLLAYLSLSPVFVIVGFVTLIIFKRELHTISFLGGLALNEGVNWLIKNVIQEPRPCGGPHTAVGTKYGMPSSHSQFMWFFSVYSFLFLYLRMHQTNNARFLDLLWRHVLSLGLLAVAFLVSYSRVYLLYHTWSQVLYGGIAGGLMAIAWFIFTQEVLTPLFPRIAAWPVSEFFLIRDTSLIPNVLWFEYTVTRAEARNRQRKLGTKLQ
inactive: [1] -0.028 | [2] 0.02 | [3] -0.107 | [4] 0.062 | [5] 0.153

DYNC1I2 isoform 5 (UniProt Q13409)
inactive: [1] 0.019 | [2] 0.021 | [3] -0.006 | [4] -0.033 | [5] -0.019

DNAJC7 (UniProt Q99615)
inactive: [1] -0.045 | [2] 0.043 | [3] 0.072 | [4] -0.013 | [5] 0

DDX46 (UniProt Q7L014)
inactive: [1] -0.059 | [2] 0.09 | [3] 0.184 | [4] -0.064 | [5] 0

ERLIN1 (UniProt O75477)
Sequence of UniProt O75477 (O75477 whole entry, looked up): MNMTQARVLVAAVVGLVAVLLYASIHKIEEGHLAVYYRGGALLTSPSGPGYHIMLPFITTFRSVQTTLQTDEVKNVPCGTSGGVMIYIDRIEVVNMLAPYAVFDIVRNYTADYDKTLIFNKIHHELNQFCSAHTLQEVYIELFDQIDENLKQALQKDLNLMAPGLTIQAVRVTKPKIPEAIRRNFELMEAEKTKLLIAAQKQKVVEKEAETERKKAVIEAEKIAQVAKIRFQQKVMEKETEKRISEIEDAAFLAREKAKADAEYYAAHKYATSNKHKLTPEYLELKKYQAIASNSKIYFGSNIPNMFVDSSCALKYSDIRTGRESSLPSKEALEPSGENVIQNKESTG
inactive: [1] -0.007 | [2] -0.036 | [3] 0.002 | [4] -0.038 | [5] -0.026

EEF1G isoform 2 (UniProt P26641)
inactive: [1] -0.068 | [2] 0.005 | [3] -0.049 | [4] -0.001 | [5] -0.006
